Most compounds without a hit are left out; they make up all but 0.74% or so of the library.
Vc quorum ag = inducers of Vibrio cholerae quorum light production without autoinducers, primary screen, BH1578 luxS cqsA deficient, single point; V. cholerae BH1578 lux reporter, luminescence, 6 h; AID 588436, 2011; activation, % at 18.7 µM; hit rate 0.16% among 350,000; in the data active means activation mostly above about 9.7%, no sharp cut-off; inconclusive means no clear call, values can overlap the other calls; inactive means mostly below about 3.7%
FadD28 binding = inhibitors of FadD28 bisubstrate probe binding, primary screen, biochemical, fluorescence polarization, single point; Mycobacterium tuberculosis FadD28 fatty-acid-AMP ligase; inhibition, % at 12.5 µM; hit rate 0.22% among 360,000; in the data active means inhibition above about 8.5%, passing the limit was not always enough; inconclusive means no clear call, values can overlap the other calls
MazEF act = activators of E. coli MazEF toxin-antitoxin RNase, primary screen, biochemical, fluorescence, uHTS. hit rate 0.32% among 350,000. Endoribonuclease toxin MazF (Escherichia coli (strain K12)), P0AE70. AID 504720, 2011. activation, % at 20 µM. FAM/BHQ RNA-DNA oligo cleavage fluorescence, 5 h; in the data active means activation above about 50%
Target sequence (P0AE70 whole entry, looked up): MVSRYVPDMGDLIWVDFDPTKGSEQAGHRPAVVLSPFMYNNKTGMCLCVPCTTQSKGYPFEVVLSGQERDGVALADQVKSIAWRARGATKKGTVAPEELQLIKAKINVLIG
Mtb betalactam = beta-lactam sensitization of Mtb H37Rv, H37Rv | M. tuberculosis H37Rv growth with meropenem, percent inhibition | inhibition, % at 25 µM | hit rate 0.27% among 330,000 | AID 434955, 2010; call rule not given here;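 further: growth measured after seven days incubation then overnight dye step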
Rv3671c inh = Rv3671c serine protease inhibitors, primary screen, biochemical, fluorescence polarization, M. tuberculosis H37Rv. AID 2606, 2010. hit rate 0.048% among 320,000. inhibition, % at 5.96 µM. P9WHR9; in the data active means inhibition above about 38%;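 further: extracellular domain of Rv3671c used as enzyme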
UGM FP inh = M. tuberculosis UGM enzyme inhibitors, primary screen, biochemical, fluorescence polarization, single point | purified UGM, fluorescence polarization probe displacement | inhibition, % at 10 µM | hit rate 0.06% among 320,000; in the data active means inhibition above about 10%, passing the limit was not always enough; inconclusive means no clear call, values can overlap the other calls
Target sequence (P9WIQ1 whole entry, looked up): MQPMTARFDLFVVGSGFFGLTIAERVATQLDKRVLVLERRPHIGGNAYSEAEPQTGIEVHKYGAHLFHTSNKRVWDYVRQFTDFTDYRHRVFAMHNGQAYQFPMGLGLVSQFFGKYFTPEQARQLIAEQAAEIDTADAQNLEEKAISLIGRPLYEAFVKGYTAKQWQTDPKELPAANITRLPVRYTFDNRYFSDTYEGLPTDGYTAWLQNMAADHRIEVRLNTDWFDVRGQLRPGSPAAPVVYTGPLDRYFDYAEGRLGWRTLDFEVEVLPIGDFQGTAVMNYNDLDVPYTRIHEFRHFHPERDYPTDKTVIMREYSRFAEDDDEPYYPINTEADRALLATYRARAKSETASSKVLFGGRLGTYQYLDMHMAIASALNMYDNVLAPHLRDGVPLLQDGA
Large screens that a line does not name were inactive.

O=C(Nc1ccccc1)O[C@@H]1C[C@H]2CCC(=O)N3CC[C@@H](C1)[C@@H]23	none (no result: Vc quorum ag, FadD28 binding, MazEF act)
CN[C@@H]1[C@H](O)[C@H](NC)[C@H]2O[C@@]3(O)C(=O)C[C@@H](C)O[C@H]3O[C@@H]2[C@H]1O	Vc quorum ag 71.8, Mtb betalactam inconclusive
CCOC1=C2[C@@H](CN(S(=O)(=O)c3ccc(C)cc3)[C@H]2c2ccccc2F)[C@H]2C(=O)N(C3CCCCC3)C(=O)[C@H]2C1	none (no result: Vc quorum ag, MazEF act, Mtb betalactam, Rv3671c inh, UGM FP inh)
COCc1[nH]nc2c1C(c1cc(OC)c(O)c(OC)c1)C(C#N)=C(N)O2 (stereo not given)	MazEF act 195
CC1CC(C)CN(C(=O)COC(=O)c2ccc[nH]c2=O)C1 (stereo not given)	Vc quorum ag 25.0
CCCS(=O)(=O)N1CCCC(C(=O)NCc2cccnc2)C1 (stereo not given)	none (no result: Vc quorum ag)
CCCN(CC(=O)Nc1ccccc1C)C(=O)CSc1ccccc1C	none
COc1ccc(C2CC(=O)Oc3cc(OC)c(OC)c(OC)c32)cc1 (stereo not given)	none (no result: Mtb betalactam, Rv3671c inh, UGM FP inh)
O=C(CN1C(=O)NC2(CCCc3ccccc32)C1=O)c1ccc(Br)cc1 (stereo not given)	FadD28 binding 17
Oc1ccc2ccccc2c1-c1sc(Nc2ccccc2)n[n+]1-c1ccc(F)cc1	MazEF act active
COc1cc(/C=C2\CCCc3c2nc2ccccc2c3C(=O)O)cc(Br)c1O	FadD28 binding 12
Oc1ccc(C(=S)N2CCCCC2)cc1	none (no result: Vc quorum ag)
O=c1oc2ccc3ccccc3c2cc1-c1nc2ccccc2o1	MazEF act 328.9
O=C(NCc1ccc(Cl)c(Cl)c1)c1cc(C2CCCCN2C(=O)c2cccs2)on1 (stereo not given)	none (no result: MazEF act, Mtb betalactam, Rv3671c inh, UGM FP inh)
CCOCCCn1c(=N)c(S(=O)(=O)c2ccc(C)cc2)cc2c(=O)n3cc(C)ccc3nc21	none
CCSC(=O)CCCCCCCCCCCO	FadD28 binding 18
Cc1c(Br)c([N+](=O)[O-])nn1C(C)C(=O)Nc1ccc2c(c1)OCO2 (stereo not given)	Vc quorum ag 55
CN(CC(=O)Nc1ccc(Cl)c(C(F)(F)F)c1)C(=O)CNC(=O)C1CCCCC1	none
CCN(CC)C(=O)CSc1nnc(-c2ccco2)o1	none (no result: Vc quorum ag)
CCOC(=O)Cn1nc(C)n(-c2ccc(Cl)cc2)c1=O	none
CCOc1ccc(C(=O)C(C)OC(=O)Cn2c(C)csc2=O)cc1 (stereo not given)	none
COC(=O)C1=CN(C)C=C(C(=O)OC)C1c1ccsc1	Vc quorum ag 17 (no result: Mtb betalactam, Rv3671c inh, UGM FP inh)
O=C(NC(NC(=S)Nc1cccc(Cl)c1)C(Cl)(Cl)Cl)OCc1ccccc1 (stereo not given)	MazEF act 83.8
COc1ccc(NC(=O)CSc2nc3n[nH]c(C)c3c(=N)n2-c2ccc(Cl)c(C)c2)cc1OC	MazEF act 110.9
CC(C)CN(C(=O)c1ccc(S(=O)(=O)N2CCOCC2)cc1)C1CCS(=O)(=O)C1 (stereo not given)	none
O=c1c2ccccc2c(C=Nc2ccccc2O)c(O)n1-c1nccs1	MazEF act 278.2
CCOc1ccc(-n2nc3ccc(NC(=O)c4ccc5c(c4)OCCO5)cc3n2)cc1	MazEF act 59
O=C1c2cccc(NCCCNCCO)c2C(=O)c2cccc(NCCCNCCO)c21	none (no result: Mtb betalactam, Rv3671c inh, UGM FP inh)
COc1ccc(CNc2ncnc3c2[nH]c2cc(OC)c(OC)cc23)cc1	FadD28 binding 10.4
O=C(Oc1nsnc1N1CCOCC1)N1CCCC1	none
Cc1ccc2cc(COC(=O)c3ccco3)c(=O)[nH]c2c1	Vc quorum ag 16.7
CC(C)(C)S(=O)N1Cc2cc(CO)ccc2[C@@H]1CCO (stereo not given in full)	none (no result: Mtb betalactam, Rv3671c inh, UGM FP inh)
O=C(c1ccc2c(=O)n(Cc3ccc4c(c3)OCO4)c(=O)[nH]c2c1)N1CCN(c2ccccc2)CC1	MazEF act 62.2
COC(=O)c1cc2c(=O)c3ccccc3oc2nc1/C=C/N(C)C	MazEF act 85 (no result: FadD28 binding, Rv3671c inh)
CCOC(=O)C1=CN(Cc2ccco2)S(=O)(=O)N(CC)C1c1ccc(C(F)(F)F)cc1 (stereo not given)	none (no result: Mtb betalactam, Rv3671c inh, UGM FP inh)
CCCCCCCCCCCC1=C(O)C(=O)C=C(O)C1=O	none
CCN1C(=S)N[C@@H](c2cccs2)C(C(=O)OC)=C1C	none
CC(C)CC(C(=O)NC(C)(C)C)N(Cc1ccccc1Cl)C(=O)c1snc(C(N)=O)c1N (stereo not given)	none (no result: Rv3671c inh)
Cc1ccc([C@H]2C[C@@H](O)[C@H](n3cc(-c4ccc(F)cc4)nn3)CN2C(=O)c2cccs2)cc1	none (no result: Mtb betalactam, Rv3671c inh, UGM FP inh)
Cc1cc2c(ncn2C)c(NS(=O)(=O)c2ccccc2Cl)c1C	none
O=C(CCNC(=O)c1ccc([N+](=O)[O-])cc1)Nc1ccccc1N1CCCC1	none
CC/C(=N\NC(=O)CNC(=O)/C=C/c1ccco1)c1ccccc1	Vc quorum ag 16.7
O=C(CSc1nnc2n1CCCN2)c1ccc(Cl)cc1	Vc quorum ag 31.8
CN(C)S(=O)(=O)c1cc(NC(=O)CSc2ncc(C(F)(F)F)cc2Cl)ccc1Cl	FadD28 binding 13
CCc1ccc(C(=O)OCC(=O)N2CCCCCC2)cc1	none (no result: FadD28 binding)
COc1ccccc1Nc1nc2c(C)cccc2cc1C#N	MazEF act 98
N#CCCn1cc(/C=C(\C#N)c2nc3ccccc3s2)c(-c2ccc(F)cc2)n1	MazEF act 52.5
CCOC(=O)c1cnn(-c2nc(OCC)cc(OCC)n2)c1C	none
O=C(CN1C(=O)NC2(CCOc3ccccc32)C1=O)c1ccc(Cl)s1 (stereo not given)	FadD28 binding 9.6
COc1ccc(O)c(/C=N/NC(=S)Nc2cccc(S(=O)(=O)N(C)C)c2)c1	FadD28 binding 17.6
CC(=O)Nc1cc(Cl)c(N=Cc2ccc(O)cc2O)cc1Cl	MazEF act 106
O=[N+]([O-])c1cccc(COc2ccccc2CN2CCCCC2)c1	none (no result: Mtb betalactam, Rv3671c inh, UGM FP inh)
C[C@@H]1CCCCO[C@H](CN(C)C(=O)Nc2ccccc2)[C@@H](C)CN([C@H](C)CO)C(=O)c2cc(NS(=O)(=O)c3cn(C)cn3)ccc2O1	none (no result: Mtb betalactam, Rv3671c inh, UGM FP inh)
Cc1ccc(C2=C/C(=C/c3cccs3)C(=O)O2)cc1	MazEF act active
Cc1cc(C)c(S(=O)(=O)Nc2ccc(C(=O)O)cc2)cc1S(=O)(=O)Nc1ccc(C(=O)O)cc1	UGM FP inh 11.3
S=C(NCc1ccc2c(c1)OCO2)Nc1ccc(-c2nc3ccccc3[nH]2)cc1	MazEF act 50
O=C(NCCc1ccc(F)cc1)c1cccc2c1C(=O)c1ccc(N3CCC(Cc4ccccc4)CC3)cc1S2(=O)=O	UGM FP inh 11.3
CCOC(=O)c1nn(-c2ccc(C)cc2)cc1O	Vc quorum ag active
COC(=O)C1=C(C)N=c2s/c(=C/c3ccoc3)c(=O)n2C1c1ccccc1 (stereo not given)	MazEF act 88.1
COc1cccc(C(=O)NC2CCSC2=O)c1 (stereo not given)	none
